From PubChem BioAssay
Calls of active or inactive are those of the source.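 Rule for the calls, unless noted: active = differentiation response of at least 50%, scaled between solvent and reference control, from cells with both markers; inactive = the rest.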

Columns and labels:
[1] = inhibitors of CD8+ T cell-vesicle binding, pilot screen, LFA-1/ICAM-1 modulator project, MLPCN validation set, flow cytometry (AID 2523;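 active = response below a set limit, under 55% cells CD8-positive and vesicle-bound, and CD8 cells' 90th-percentile brightness under 279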;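 for vesicle binding response: mean PE anti-B7-1 fluorescence of CD8+ cells relative to row control; 100% = QL9-loaded vesicles with DMSO vehicle in the same plate row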); details: 2C mouse CD8+ T cells, at 7 µM, stronger effect = lower value; double positive events: measured here: CD8+/vesicle+ event percentage
[2] = target: Integrin beta-1 (Homo sapiens) + Integrin alpha-4 (Homo sapiens) (UniProt P13612+P05556); assay: inhibition of HUTS-21 binding to VLA-4, pilot screen, VLA-4 allosteric modulator project, U937 cells, HUTS-21 mAb, flow cytometry, validation set (AID 2674;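 active = inhibition above 50%, about 3 SD of the validation set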;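 note: antibody binding induced by the VLA-4 ligand LDV present at three times its Kd; 0% = LDV ligand with antibody and no compound and 100% = antibody without LDV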); details: HUTS-21 LIBS mAb binding, at 6.7 µM, stronger effect = higher value, binding induced by LDV ligand
Sequence of Integrin beta-1 (Homo sapiens) + Integrin alpha-4 (Homo sapiens) (P05556 whole entry, looked up): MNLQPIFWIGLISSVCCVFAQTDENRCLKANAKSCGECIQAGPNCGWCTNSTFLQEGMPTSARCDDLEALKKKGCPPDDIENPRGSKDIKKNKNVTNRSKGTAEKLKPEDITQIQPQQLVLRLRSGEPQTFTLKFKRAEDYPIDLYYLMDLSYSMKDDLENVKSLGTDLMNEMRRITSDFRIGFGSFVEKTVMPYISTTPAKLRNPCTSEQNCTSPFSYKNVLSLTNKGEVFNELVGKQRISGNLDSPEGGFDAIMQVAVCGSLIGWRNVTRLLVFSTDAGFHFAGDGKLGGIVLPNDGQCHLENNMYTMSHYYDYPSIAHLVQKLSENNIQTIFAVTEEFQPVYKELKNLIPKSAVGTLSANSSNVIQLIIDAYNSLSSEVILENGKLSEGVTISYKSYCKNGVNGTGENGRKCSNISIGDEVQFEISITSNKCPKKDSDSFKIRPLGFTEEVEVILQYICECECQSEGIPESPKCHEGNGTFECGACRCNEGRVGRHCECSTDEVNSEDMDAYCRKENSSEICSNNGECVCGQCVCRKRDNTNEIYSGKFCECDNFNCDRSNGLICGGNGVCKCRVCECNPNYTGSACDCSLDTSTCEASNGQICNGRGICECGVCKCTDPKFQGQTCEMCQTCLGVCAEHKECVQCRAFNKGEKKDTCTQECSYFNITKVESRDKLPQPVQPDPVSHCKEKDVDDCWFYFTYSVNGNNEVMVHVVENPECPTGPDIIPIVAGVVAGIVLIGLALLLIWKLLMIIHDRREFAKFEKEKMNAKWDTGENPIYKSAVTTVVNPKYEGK
Sequence of Integrin beta-1 (Homo sapiens) + Integrin alpha-4 (Homo sapiens) (P13612 whole entry, looked up): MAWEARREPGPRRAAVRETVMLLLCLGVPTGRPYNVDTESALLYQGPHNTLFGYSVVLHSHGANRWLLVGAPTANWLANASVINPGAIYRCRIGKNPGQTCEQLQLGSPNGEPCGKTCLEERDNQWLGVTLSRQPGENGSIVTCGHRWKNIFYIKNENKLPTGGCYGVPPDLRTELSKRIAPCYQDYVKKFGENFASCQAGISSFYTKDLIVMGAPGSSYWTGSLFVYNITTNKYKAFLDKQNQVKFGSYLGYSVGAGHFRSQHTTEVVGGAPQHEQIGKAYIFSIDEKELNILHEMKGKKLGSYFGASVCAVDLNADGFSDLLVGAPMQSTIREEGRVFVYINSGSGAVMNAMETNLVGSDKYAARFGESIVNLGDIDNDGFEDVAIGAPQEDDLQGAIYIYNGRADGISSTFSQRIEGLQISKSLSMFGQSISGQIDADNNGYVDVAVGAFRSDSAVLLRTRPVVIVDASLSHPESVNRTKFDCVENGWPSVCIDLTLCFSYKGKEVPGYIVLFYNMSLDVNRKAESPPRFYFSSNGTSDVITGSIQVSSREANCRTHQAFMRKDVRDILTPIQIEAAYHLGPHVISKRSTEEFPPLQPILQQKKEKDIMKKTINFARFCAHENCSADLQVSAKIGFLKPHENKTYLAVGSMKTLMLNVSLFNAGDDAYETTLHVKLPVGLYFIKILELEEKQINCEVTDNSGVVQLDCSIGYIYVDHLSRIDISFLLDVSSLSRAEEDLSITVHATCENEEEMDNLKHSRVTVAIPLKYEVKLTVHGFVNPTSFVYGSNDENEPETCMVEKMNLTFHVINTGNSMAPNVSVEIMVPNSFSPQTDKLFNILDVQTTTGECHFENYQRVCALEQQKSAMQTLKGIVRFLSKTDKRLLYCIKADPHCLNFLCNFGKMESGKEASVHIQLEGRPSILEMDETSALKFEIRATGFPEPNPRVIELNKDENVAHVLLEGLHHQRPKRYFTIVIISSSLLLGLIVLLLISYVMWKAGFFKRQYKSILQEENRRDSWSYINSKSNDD

[3] = superoxide lowering in aged yeast cells, pilot screen, validation compound set (AID 2706;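 active = superoxide response below 65% of plate, a cut near 3 SD across the whole screen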;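 note: yeast exposed to compound for one week at 30 degrees C before staining; 100% = mean of all compound wells on the same plate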); details: S. cerevisiae aging, superoxide DHE fluorescence; at 10 µM, stronger effect = lower value
[4] = target: Beta-adrenergic receptor kinase 1 (Homo sapiens) (UniProt P25098); assay: GRK2 binders displacing RNA aptamer, biochemical, validation, human GRK2, bead flow cytometry (AID 488806;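 active = aptamer binding inhibition above 30%, about 3 SD of noise from non-fluorescent compounds; inactive = inhibition at or below 30%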); details: bead-bound GRK2, FAM-aptamer displacement, at 10 µM, stronger effect = higher value
Sequence of Beta-adrenergic receptor kinase 1 (Homo sapiens) (P25098 whole entry, looked up): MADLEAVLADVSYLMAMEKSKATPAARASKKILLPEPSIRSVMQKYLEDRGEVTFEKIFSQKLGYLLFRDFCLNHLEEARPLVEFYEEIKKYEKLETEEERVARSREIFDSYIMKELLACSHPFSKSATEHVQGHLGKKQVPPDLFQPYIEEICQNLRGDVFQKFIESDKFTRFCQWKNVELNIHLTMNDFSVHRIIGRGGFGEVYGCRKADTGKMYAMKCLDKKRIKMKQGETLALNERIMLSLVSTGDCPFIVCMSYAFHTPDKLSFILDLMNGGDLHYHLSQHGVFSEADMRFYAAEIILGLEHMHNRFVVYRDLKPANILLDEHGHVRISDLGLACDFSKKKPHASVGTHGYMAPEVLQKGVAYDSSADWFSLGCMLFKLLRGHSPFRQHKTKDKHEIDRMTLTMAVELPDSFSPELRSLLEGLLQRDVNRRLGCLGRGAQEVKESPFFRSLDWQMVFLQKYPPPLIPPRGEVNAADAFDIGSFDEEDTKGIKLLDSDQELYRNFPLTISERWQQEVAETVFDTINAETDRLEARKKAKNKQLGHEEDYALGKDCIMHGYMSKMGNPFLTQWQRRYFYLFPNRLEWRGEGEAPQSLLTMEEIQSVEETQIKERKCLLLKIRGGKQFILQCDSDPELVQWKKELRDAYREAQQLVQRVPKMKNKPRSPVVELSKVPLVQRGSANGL

[5] = target: Beta-2 adrenergic receptor (Homo sapiens) (UniProt P07550); assay: beta2AR agonists driving receptor internalization, pilot screen, cell-based, FAP fluorogen, flow cytometry, validation set (AID 504459;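 active = percent response above 42, roughly 3 SD of non-fluorescent test compounds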;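 note: agonist-driven loss of surface beta2AR via internalization measured by FAP dye flow cytometry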); details: Am2.2-beta2AR cells, FAP surface receptor flow cytometry; at 10 µM; stronger effect = higher value
Sequence of Beta-2 adrenergic receptor (Homo sapiens) (P07550 whole entry, looked up): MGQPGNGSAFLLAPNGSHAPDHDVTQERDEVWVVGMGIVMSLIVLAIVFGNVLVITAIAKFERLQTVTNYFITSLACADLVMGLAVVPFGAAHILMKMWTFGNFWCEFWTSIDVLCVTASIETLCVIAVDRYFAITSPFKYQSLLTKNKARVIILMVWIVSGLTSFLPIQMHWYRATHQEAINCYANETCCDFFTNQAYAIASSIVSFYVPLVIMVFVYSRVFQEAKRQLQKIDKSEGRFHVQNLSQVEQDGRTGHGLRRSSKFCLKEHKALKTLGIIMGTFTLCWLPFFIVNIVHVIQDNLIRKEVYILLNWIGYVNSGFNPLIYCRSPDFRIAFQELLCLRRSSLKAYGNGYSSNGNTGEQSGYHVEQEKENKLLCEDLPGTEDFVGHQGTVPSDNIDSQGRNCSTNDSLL

[6] = target: AP-2 complex subunit beta (Homo sapiens) (UniProt P63010); assay: inhibitors of arrestin peptide binding to AP2, pilot screen, biochemical, validation set, GST-AP2 beads, flow cytometry (AID 504541;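 active = inhibition above 54%, about 3 SD of non-fluorescent compounds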;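 note: AP2 carries R879A mutation and is captured from E. coli lysate; bead-bound FITC arrestin peptide fluorescence measuring arrestin peptide binding to AP2; 0% = DMSO wells and 100% = excess unlabeled arrestin peptide control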); details: FITC arrestin peptide, at 10 µM, stronger effect = higher value, AP2 beta2 appendage fragment, R879A mutant
Sequence of AP-2 complex subunit beta (Homo sapiens) (P63010 whole entry, looked up, the tested form may be a part, one chain of several): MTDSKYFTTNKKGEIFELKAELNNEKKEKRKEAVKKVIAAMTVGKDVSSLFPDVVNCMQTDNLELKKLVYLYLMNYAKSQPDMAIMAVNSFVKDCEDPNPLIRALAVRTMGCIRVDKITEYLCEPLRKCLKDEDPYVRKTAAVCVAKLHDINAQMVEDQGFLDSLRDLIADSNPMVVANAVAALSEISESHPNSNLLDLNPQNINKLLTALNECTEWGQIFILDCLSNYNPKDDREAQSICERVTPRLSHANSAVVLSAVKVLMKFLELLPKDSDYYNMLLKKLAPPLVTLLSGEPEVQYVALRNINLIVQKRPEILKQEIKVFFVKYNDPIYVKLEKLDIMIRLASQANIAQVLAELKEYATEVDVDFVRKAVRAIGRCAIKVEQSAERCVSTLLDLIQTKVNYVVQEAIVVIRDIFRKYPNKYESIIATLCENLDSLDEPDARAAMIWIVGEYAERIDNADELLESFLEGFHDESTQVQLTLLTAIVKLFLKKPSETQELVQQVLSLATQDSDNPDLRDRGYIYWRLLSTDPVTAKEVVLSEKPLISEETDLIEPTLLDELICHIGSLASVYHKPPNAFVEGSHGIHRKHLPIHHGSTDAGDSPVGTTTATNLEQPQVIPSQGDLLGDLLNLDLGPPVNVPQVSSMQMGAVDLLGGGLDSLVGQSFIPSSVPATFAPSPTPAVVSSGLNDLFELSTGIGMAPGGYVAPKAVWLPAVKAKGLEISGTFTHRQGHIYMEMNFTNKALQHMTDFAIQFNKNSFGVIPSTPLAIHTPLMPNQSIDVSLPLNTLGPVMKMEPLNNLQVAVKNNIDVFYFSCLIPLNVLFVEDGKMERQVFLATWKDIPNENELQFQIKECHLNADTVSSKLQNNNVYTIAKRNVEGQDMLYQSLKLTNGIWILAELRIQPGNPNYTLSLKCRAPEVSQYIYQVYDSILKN

[7] = yeast V-ATPase proton transport modulators, S. cerevisiae, pHLuorin, HTS validation (AID 504600; in the data active = response above about 15%;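 note: plate controls were DMSO for no effect and reference compound for full effect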); details: S. cerevisiae pHLuorin cytosolic pH, at 10 µM, stronger effect = higher value
[8] = system: anti-desmoglein-3 scFv antibody binding to human DSG3; assay: inhibitors of anti-DSG3 scFv binding to DSG3, pilot screen, biochemical, validation compound set, bead-based, flow cytometry (AID 588368;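 active = binding below the plate cutoff, the plate median minus 3 SD, with a reading above zero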;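 note: signal is the median channel fluorescence of bead-bound GFP antibody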); details: Protein G beads, DSG3-Fc, scFv-GFP binding, at 10 µM, stronger effect = lower value
[9] = inhibitors of fungal efflux pumps CDR1, CDR2, MDR1, pilot screen, validation compound set, multiplex, phenotypic (AID 588506;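 active = efflux inhibition above 0.42, the validation set average plus 4 SD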;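 note: Nile Red retained in cells so higher fluorescence means more efflux inhibition; 0 = negative control wells and 1 = enniatin B 25 µM full block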); details: S. cerevisiae pump-expressing triplex, Nile Red efflux flow cytometry; at 10 µM; stronger effect = higher value; the pumps come from Candida albicans
[10] = target: ATP-binding cassette sub-family B member 6 (Homo sapiens) (UniProt Q9NP58); assay: ABCB6 transporter inhibitors, pilot screen, K562-ABCB6 cells, flow cytometry, validation set (AID 588550;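 active = inhibition above the screen-wide mean plus 3 SD, about 51%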;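 note: 0% = DMSO wells and 100% = benzethonium chloride 70 µM positive control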); details: K562-ABCB6 porphyrin accumulation, 1 h, at 10 µM, stronger effect = higher value
Sequence of ATP-binding cassette sub-family B member 6 (Homo sapiens) (Q9NP58 whole entry, looked up): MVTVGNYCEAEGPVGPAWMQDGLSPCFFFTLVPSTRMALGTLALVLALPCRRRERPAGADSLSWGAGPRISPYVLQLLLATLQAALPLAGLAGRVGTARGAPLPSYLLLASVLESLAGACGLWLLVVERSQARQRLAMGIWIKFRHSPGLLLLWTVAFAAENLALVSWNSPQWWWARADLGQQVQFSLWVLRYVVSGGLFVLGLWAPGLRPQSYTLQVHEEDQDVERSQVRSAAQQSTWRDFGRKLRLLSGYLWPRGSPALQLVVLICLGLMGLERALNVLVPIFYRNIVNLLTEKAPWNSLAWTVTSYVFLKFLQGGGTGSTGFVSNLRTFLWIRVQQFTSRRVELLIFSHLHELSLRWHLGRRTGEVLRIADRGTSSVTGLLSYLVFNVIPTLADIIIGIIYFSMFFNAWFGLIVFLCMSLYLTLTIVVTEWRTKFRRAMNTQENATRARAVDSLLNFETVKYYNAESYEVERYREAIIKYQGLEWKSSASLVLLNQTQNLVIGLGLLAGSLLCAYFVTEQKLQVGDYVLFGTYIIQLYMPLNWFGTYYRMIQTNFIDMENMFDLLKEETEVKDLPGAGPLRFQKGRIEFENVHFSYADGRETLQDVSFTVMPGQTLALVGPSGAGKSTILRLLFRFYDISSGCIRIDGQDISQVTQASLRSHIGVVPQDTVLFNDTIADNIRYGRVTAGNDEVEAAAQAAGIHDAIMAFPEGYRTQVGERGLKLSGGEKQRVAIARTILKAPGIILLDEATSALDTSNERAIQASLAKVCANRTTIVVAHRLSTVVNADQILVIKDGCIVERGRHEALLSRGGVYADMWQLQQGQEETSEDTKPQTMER

[11] = promoters of myeloid differentiation in arrested cells, primary screen, cell-based, GFP/MAC1 double positive, flow cytometry, validation set (AID 588685); details: ER-HoxA9 marrow cells, stronger effect = higher value, normalized: vehicle 0, fulvestrant 100;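 note: compound exposure lasts four days before antibody staining and flow analysis; 0% = DMSO wells and 100% = 5 µM fulvestrant positive control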

Cn1cc(CN(CCO)Cc2cccs2)c(-c2cccc(Cl)c2)n1
inactive: vesicle binding response [1] 159% | inhibition [2] -1.79% | superoxide response (% of plate) [3] 92.3% | aptamer binding inhibition [4] 3% | response [5] 32.8% | inhibition [6] -0.41% | response [7] 1.36% | binding (% of control) [8] 99.3% | efflux inhibition (fraction of control) [9] -0.06 | inhibition [10] 5% | differentiation response [11] -8.8%
55.3%: double positive events [1]

CC[N+](C)(C)Cc1ccccc1Br
inactive: vesicle binding response [1] 185% | inhibition [2] 8.25% | superoxide response (% of plate) [3] 96.2% | aptamer binding inhibition [4] 4% | response [5] -19.8% | inhibition [6] -11.2% | response [7] -30.5% | binding (% of control) [8] 102% | efflux inhibition (fraction of control) [9] 0 | inhibition [10] 2% | differentiation response [11] -11.9%
63.8%: double positive events [1]

Cc1csc(CCc2nc(C)cs2)n1
inactive: vesicle binding response [1] 130% | inhibition [2] 2.93% | superoxide response (% of plate) [3] 108% | aptamer binding inhibition [4] 1% | response [5] -2.9% | inhibition [6] -2.65% | response [7] 0.13% | binding (% of control) [8] 102% | efflux inhibition (fraction of control) [9] 0.01 | inhibition [10] 17% | differentiation response [11] -4.57%
55.3%: double positive events [1]

COc1ccc(N2C(=O)[C@@H]3Cc4ccccc4CN3C2=O)cc1
inactive: vesicle binding response [1] 211% | inhibition [2] 14.6% | superoxide response (% of plate) [3] 89.7% | aptamer binding inhibition [4] 5% | response [5] 12.1% | inhibition [6] -2.78% | response [7] -2.4% | binding (% of control) [8] 107% | efflux inhibition (fraction of control) [9] 0.01 | inhibition [10] 7% | differentiation response [11] 18.4%
63.2%: double positive events [1]

O=C(c1ccc([N+](=O)[O-])cc1)N1CCSC1c1ccccc1Cl (centres undefined)
inactive: vesicle binding response [1] 441% | inhibition [2] -9.98% | superoxide response (% of plate) [3] 91% | aptamer binding inhibition [4] 4% | response [5] -12.5% | inhibition [6] -8.18% | response [7] -2.22% | binding (% of control) [8] 101% | efflux inhibition (fraction of control) [9] -0.1 | inhibition [10] 5% | differentiation response [11] 0.8%
77.4%: double positive events [1]

CC(=O)NCCCC(=O)NC(CCC(=O)OCc1ccccc1)C(=O)OCc1ccccc1 (centres undefined)
inactive: vesicle binding response [1] 425% | inhibition [2] 5.03% | superoxide response (% of plate) [3] 86.7% | aptamer binding inhibition [4] 1% | response [5] 6.65% | inhibition [6] -8.67% | response [7] -0.06% | binding (% of control) [8] 96.8% | efflux inhibition (fraction of control) [9] 0.4 | inhibition [10] 2% | differentiation response [11] 34.4%
72.6%: double positive events [1]

COc1ccc(C(=O)Nc2nc3ccccc3c(=O)[nH]2)cc1
65.5%: double positive events [1]
inactive: vesicle binding response [1] 352% | inhibition [2] 3.67% | superoxide response (% of plate) [3] 84.4% | aptamer binding inhibition [4] 0% | response [5] 37.4% | inhibition [6] 4.94% | response [7] -8.54% | binding (% of control) [8] 99.1% | efflux inhibition (fraction of control) [9] -0.03 | inhibition [10] 4% | differentiation response [11] 0%

CC(C)CC(=O)OC1C(N2CCOCC2)c2c(ccc(/C=C/C(=O)N3CCOCC3)c2O)OC1(C)C (centres undefined)
active: response [5] 84.7% | differentiation response [11] 53.6%
inactive: vesicle binding response [1] 158% | inhibition [2] -3.16% | superoxide response (% of plate) [3] 101% | aptamer binding inhibition [4] -1% | inhibition [6] 35% | response [7] -2.63% | binding (% of control) [8] 108% | efflux inhibition (fraction of control) [9] 0.37 | inhibition [10] 5%
57.1%: double positive events [1]

C=CCN1C(=O)c2oc3ccccc3c(=O)c2C1c1ccc(O)c(OC)c1 (centres undefined)
active: response [5] 105%
60.1%: double positive events [1]
inactive: vesicle binding response [1] 150% | inhibition [2] 10.5% | superoxide response (% of plate) [3] 102% | aptamer binding inhibition [4] 2% | inhibition [6] -0.24% | response [7] 2.05% | binding (% of control) [8] 99.1% | efflux inhibition (fraction of control) [9] 0.37 | inhibition [10] 0% | differentiation response [11] 40.8%

CN1CCc2cccc3c2[C@@H]1Cc1ccc(O)c(O)c1-3
inactive: vesicle binding response [1] 194% | inhibition [2] -38.6% | superoxide response (% of plate) [3] 93.1% | aptamer binding inhibition [4] 11% | response [5] 26.8% | inhibition [6] 6.55% | response [7] -9.4% | binding (% of control) [8] 100% | efflux inhibition (fraction of control) [9] -0.09 | inhibition [10] -20% | differentiation response [11] 5.85%
61%: double positive events [1]

CC[n+]1ccc2cc(OC)c(OC)cc2c1Cc1ccc(OC)c(OC)c1
inactive: vesicle binding response [1] 174% | inhibition [2] -10.5% | superoxide response (% of plate) [3] 98.6% | aptamer binding inhibition [4] 2% | response [5] -11.2% | inhibition [6] -12.4% | response [7] -0.56% | binding (% of control) [8] 106% | efflux inhibition (fraction of control) [9] -0.09 | inhibition [10] 6% | differentiation response [11] -1.05%
64%: double positive events [1]

Cc1oc2c(C)c3oc(=O)c4c(c3cc2c1C)CCCC4
inactive: inhibition [2] -22.2% | superoxide response (% of plate) [3] 114% | aptamer binding inhibition [4] 3% | response [5] -4.45% | inhibition [6] -2.86% | response [7] 0.57% | binding (% of control) [8] 89.1% | efflux inhibition (fraction of control) [9] -0.2 | inhibition [10] 2% | differentiation response [11] 2.2%
active: vesicle binding response [1] 32.8%
54.6%: double positive events [1]
